The nature of assay [1]: Nuclear factor erythroid 2-related factor 2/antioxidant responsive element (Nrf2/ARE) small molecule agonists: qHTS cell viability counter screen in human keratinocytes (AID 1919968; active means well fitted curve in the direction sought with a large enough effect in the repeat runs; an effect the other way counts as inactive or inconclusive; further: nearly all actives have a fitted effect of over 55% in size). In short, it runs like this: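 Viability counter-screen: KeratinoSens reporter cells, DMSO-delivered compounds, 23 h at 37 C, CellTiter-Fluor fluorescence.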
Assay [2] in a line: Nuclear factor erythroid 2-related factor 2/antioxidant responsive element (Nrf2/ARE) small molecule agonists: luciferase reporter gene qHTS assay in human keratinocytes (AID 1919969). Further: nearly all actives have a fitted effect of over 35% in size.
Assay [3] has as its target Gonadotropin-releasing hormone receptor (Homo sapiens) (UniProt P30968). As to the kind of experiment: Human gonadotropin-releasing hormone receptor (GnRHR) small molecule agonists, calcium flux assay in GnRHR-HEK293 cells (AID 1920063). Further: nearly all actives have a fitted effect of over 35% in size. In short, it runs like this:
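Tox21-format agonist screen using human GnRHR-expressing HEK293 cells and a fluorescent calcium dye; kinetic 3-min fluorescence reading after compound addition, 15-point concentration series run in triplicate.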
(In general: Calcium assays in cells follow changes in intracellular calcium, usually with a dye or a luminescent sensor.)

For assay [4], the target named is KiSS-1 receptor (Homo sapiens) (UniProt Q969F8). As to the kind of experiment: Human kisspeptin (KISS1R) small molecule agonists, calcium flux assay in KISS1R-HEK293 cells (AID 1920064; active means well fitted curve in the direction sought with a large enough effect in the repeat runs; an effect the other way counts as inactive or inconclusive). The essentials:
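Intracellular calcium mobilization in KISS1R-HEK293 cells was recorded by fluorescence (Ex/Em 480/540) for 3 min following compound addition to cells pre-loaded 1 h with calcium dye.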

A short description of assay [5]: G protein-coupled receptor (GPCR) small molecule agonists, calcium flux assay: HEK293 wild type cell line counter screen (AID 1920065). In short, it runs like this: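 In this agonist-mode screen, ATP is the positive control and DMSO the vehicle. Cells grow 18 h before a 1 h dye incubation at 37 C; signal is taken at Ex/Em 480/540 over 3 min.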
Assay [6] is described as follows: p53 small molecule agonists, cell-based qHTS assay with rat liver microsomes (AID 1963578). The essentials: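 Rat liver microsome activation: microsomes 0.5 mg/mL, NADPH 0.5 mg/mL final; p53RE-bla cells, 16 h 37 C; LiveBLAzer readout, 2 h RT dark.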
A short description of assay [7]: p53 small molecule agonists, cell-based qHTS assay with human liver microsomes: qHTS cell viability counter screen (AID 1963579). Further: nearly all actives have a fitted effect of over 45% in size. The essentials: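 Luminescent CellTiter-Glo read-out, 30 min at room temperature, gauged cytotoxicity in p53RE-bla cells exposed 16 h at 37 C to DMSO-dissolved compounds with metabolic activation by human liver microsomes and NADPH, each 0.5 mg/mL final.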
On the technique in general: qHTS replaces the single test concentration by a dilution series.

Assay [8] in a line: p53 small molecule agonists, cell-based qHTS assay with rat liver microsomes: qHTS cell viability counter screen (AID 1963580). Further: nearly all actives have a fitted effect of over 45% in size. The essentials:
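HCT-116 p53RE-bla, 4,000 cells/well, 5 h pre-incubation; cpd + rat liver microsomes 0.5 mg/mL + NADPH 0.5 mg/mL (final); 16 h, 37 C; CellTiter-Glo, 30 min RT; luminescence.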

Assay [9] is described as follows: p53 small molecule agonists, cell-based qHTS assay: qHTS cell viability counter screen (AID 1963581). Further: nearly all actives have a fitted effect of over 45% in size. In short, it runs like this:
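Compounds are pinned onto HCT-116 p53RE-bla cells and left 16 h at 37 C. Following the reporter FRET read, ATP is quantified by CellTiter-Glo luminescence after 30 min at room temperature.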

Assay [10] can be described thus: p53 small molecule agonists, cell-based qHTS assay (AID 1963582; active means well fitted activation curve with a large enough effect in the signal ratio in the repeat runs, not every such curve was filed as active; the % refers to the signal ratio). The essentials:
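Agonist activity was scored from beta-lactamase FRET fluorescence in p53RE-bla cells treated 16 h at 37 C with compounds in DMSO, substrate incubation being 2 h at room temperature.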

Assay [11] has as its target 5-hydroxytryptamine receptor 2A (Homo sapiens) (UniProt P28223). Put plainly: 5-hydroxytryptamine receptor 2A (HTR2A) small molecule antagonists, cell-based qHTS assay (AID 1963586). Further: nearly all actives have a fitted effect of over 45% in size. In short, it runs like this:
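Antagonist-mode intracellular calcium assay: DOI (4 nM) added after 5 min compound pre-incubation at room temperature to dye-loaded HTR2A-CHO cells. Fluorescence followed for 3 min, sampled every second.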

Assay [12] has the same target. As to the kind of experiment: 5-hydroxytryptamine receptor 2A (HTR2A) small molecule agonists, cell-based qHTS assay (AID 1963587). Further: nearly all actives have a fitted effect of over 30% in size. Further: potency means the concentration at half of the fitted maximal effect. The essentials:
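Kinetic calcium-flux fluorescence (2 min, 1 sec intervals) after compound addition in agonist mode. HTR2A-CHO cells were cultured 18 h, then dye-loaded 1 h at 37 C.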

The target in assay [13] is Muscarinic acetylcholine receptor M1 (Homo sapiens) (UniProt P11229). As to the kind of experiment: Cholinergic receptor muscarinic 1 (CHRM1) small molecule antagonists, cell-based qHTS assay (AID 1963588). Further: nearly all actives have a fitted effect of over 40% in size. Further: potency means the concentration at half of the fitted maximal effect. In short, it runs like this:
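CHRM1-CHO calcium-flux assay, antagonist mode. Cells were seeded 18 h, dye-loaded 1 h at 37 C and given compound for 5 min at RT, then acetylcholine was added at 50nM. FDSS fluorescence was read 3 min; 15 concentrations, three runs.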

The target is the same in assay [14]. Put plainly: Cholinergic receptor muscarinic 1 (CHRM1) small molecule agonists, cell-based qHTS assay (AID 1963589). Further: nearly all actives have a fitted effect of over 35% in size. In short, it runs like this:
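Stable CHRM1-CHO cells (human receptor) were incubated 18 h, dye-loaded for 1 h at 37 C and exposed to test compounds for agonist activity, with calcium-dependent fluorescence followed kinetically.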

Assay [15] is described as follows: cAMP Responsive Elements (CRE) small molecule agonists, cell-based qHTS assay (AID 1963590). The essentials:
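FRET-based beta-lactamase readout (LiveBLAzer B/G, 2 h RT) quantified CRE activation in HEK 293T CRE-bla cells after 3 h treatment with DMSO-dissolved compounds.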

Assay [16] in a line: cAMP Responsive Elements (CRE) small molecule antagonists, cell-based qHTS assay (AID 1963591; active means well fitted inhibition curve with a large enough effect in the signal ratio in the repeat runs, not every such curve was filed as active; the % refers to the signal ratio). In short, it runs like this: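 qHTS in CRE-bla HEK 293T cells: compound in DMSO, then 0.25 uM NKH477 (final), 3 h at 37 °C/5% CO2; beta-lactamase FRET read-out after 2 h substrate incubation.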
The target in assay [17] is Beta-2 adrenergic receptor (Homo sapiens) (UniProt P07550). As to the kind of experiment: Adrenergic beta2 receptor (ADRB2) small molecule antagonists, cell-based qHTS assay (AID 1963592). Further: series mostly up to about 92 µM; nearly all actives have a fitted effect of over 50% in size. In short, it runs like this:
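Cells (CHO, stable ADRB2 overexpression) incubated 18-20hr at 37C; compounds added from DMSO; agonist mix (1nM isoproterenol, 100uM IBMX, 25uM Ro-20-1724) added; 0.5hr RT; d2-cAMP and anti-cAMP-cryptate added; 1hr RT; 665/615 nm read.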

The target is the same in assay [18]. Put plainly: Adrenergic beta2 receptor (ADRB2) small molecule agonists, cell-based qHTS assay (AID 1963593).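 Further: CHO cells stably overexpressing human ADRB2.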 The essentials:
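CHO cells stably over-expressing ADRB2 were plated overnight at 37C, then dosed with compounds plus a stimulation mix containing 100uM IBMX and 25uM Ro-20-1724 for 0.5hr at room temperature. cAMP was measured by HTRF competition, 1hr.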

For assay [19], the target named is D(2) dopamine receptor (Homo sapiens) (UniProt P14416). Put plainly: Dopamine D2 receptor (DRD2) small molecule agonists, cell-based qHTS assay (AID 1963594). Further: nearly all actives have a fitted effect of over 35% in size. The essentials:
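cAMP accumulation in DRD2-HEK293 cells measured by HTRF after 1 h detection; compounds added 10 min before NKH477 (200nM […]) forskolin-analogue stimulation, 30 min at room temperature, with Ro20-1724 present at 0.1 mM final.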

Assay [20] shares this target. Put plainly: Dopamine D2 receptor (DRD2) small molecule antagonists, cell-based qHTS assay (AID 1963595; active means well fitted inhibition curve with a large enough effect in the signal ratio in the repeat runs, with a control signal flat; the % refers to the signal ratio; further: potency means the concentration at half of the fitted maximal effect). The essentials: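 HEK293 cells stably expressing DRD2, preincubated with 0.1 mM Ro20-1724 and compounds 10 min, were stimulated with 200 nM NKH477 plus 12 nM quinpirole for 30 min at room temperature; cAMP measured by HTRF (665/620 nm).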

A number with no mark means an inactive call. Inconclusive results are not listed. Calls of active or inactive are those of the source. Unless noted, the call rests on the fitted dose curve.

Gonadotropin-releasing hormone receptor (Homo sapiens), sequence (P30968 whole entry, looked up): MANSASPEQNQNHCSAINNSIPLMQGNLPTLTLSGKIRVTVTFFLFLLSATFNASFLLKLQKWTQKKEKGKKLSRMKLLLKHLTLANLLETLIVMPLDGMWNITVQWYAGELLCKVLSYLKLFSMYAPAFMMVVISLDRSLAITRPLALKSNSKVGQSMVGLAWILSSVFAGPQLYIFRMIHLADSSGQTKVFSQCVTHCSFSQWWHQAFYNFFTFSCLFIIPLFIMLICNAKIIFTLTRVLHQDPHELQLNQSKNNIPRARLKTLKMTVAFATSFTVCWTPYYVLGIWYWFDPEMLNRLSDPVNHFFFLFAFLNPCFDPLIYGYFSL
Beta-2 adrenergic receptor (Homo sapiens), sequence (P07550 whole entry, looked up): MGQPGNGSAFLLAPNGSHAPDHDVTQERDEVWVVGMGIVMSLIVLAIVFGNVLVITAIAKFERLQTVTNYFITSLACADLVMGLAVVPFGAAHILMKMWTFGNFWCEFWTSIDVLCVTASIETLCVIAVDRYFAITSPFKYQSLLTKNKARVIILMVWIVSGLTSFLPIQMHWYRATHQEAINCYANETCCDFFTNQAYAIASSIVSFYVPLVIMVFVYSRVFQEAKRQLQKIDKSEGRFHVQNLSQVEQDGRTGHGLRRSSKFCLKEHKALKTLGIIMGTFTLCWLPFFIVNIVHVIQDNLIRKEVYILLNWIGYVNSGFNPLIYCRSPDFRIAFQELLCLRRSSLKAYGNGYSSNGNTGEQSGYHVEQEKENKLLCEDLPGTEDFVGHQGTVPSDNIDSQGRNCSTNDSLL
Muscarinic acetylcholine receptor M1 (Homo sapiens), sequence (P11229 whole entry, looked up): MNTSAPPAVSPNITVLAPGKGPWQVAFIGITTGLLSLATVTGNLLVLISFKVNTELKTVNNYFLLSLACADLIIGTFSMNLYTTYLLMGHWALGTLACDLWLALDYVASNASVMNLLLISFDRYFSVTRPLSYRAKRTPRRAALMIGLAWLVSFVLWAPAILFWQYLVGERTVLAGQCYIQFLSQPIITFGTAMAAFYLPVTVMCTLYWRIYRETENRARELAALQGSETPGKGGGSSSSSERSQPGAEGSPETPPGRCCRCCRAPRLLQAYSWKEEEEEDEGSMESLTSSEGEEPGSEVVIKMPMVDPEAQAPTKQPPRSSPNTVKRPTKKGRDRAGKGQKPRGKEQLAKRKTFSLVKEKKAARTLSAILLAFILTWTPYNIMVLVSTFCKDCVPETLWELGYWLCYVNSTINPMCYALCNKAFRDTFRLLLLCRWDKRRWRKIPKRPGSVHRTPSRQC
KiSS-1 receptor (Homo sapiens), sequence (Q969F8 whole entry, looked up): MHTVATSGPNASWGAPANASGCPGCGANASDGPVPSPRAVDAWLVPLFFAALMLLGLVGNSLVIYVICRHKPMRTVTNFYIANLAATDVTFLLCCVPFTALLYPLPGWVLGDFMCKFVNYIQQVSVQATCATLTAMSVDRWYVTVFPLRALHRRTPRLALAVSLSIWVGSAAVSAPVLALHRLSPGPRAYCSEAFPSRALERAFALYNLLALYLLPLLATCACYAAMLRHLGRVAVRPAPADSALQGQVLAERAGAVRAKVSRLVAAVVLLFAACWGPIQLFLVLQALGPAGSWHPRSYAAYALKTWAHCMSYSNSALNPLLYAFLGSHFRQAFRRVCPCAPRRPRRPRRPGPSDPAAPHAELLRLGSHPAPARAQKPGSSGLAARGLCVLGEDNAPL
D(2) dopamine receptor (Homo sapiens), sequence (P14416 whole entry, looked up): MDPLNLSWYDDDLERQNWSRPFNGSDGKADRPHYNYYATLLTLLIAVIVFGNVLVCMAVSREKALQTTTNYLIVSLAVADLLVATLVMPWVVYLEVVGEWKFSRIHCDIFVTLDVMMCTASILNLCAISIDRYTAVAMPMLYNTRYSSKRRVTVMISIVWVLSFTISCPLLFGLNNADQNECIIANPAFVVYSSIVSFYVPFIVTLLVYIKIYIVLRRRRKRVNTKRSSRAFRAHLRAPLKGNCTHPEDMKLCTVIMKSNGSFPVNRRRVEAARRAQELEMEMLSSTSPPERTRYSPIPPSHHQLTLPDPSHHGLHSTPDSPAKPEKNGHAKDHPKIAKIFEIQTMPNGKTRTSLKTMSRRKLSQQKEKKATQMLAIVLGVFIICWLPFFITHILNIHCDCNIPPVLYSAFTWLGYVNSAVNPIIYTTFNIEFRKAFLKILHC
5-hydroxytryptamine receptor 2A (Homo sapiens), sequence (P28223 whole entry, looked up): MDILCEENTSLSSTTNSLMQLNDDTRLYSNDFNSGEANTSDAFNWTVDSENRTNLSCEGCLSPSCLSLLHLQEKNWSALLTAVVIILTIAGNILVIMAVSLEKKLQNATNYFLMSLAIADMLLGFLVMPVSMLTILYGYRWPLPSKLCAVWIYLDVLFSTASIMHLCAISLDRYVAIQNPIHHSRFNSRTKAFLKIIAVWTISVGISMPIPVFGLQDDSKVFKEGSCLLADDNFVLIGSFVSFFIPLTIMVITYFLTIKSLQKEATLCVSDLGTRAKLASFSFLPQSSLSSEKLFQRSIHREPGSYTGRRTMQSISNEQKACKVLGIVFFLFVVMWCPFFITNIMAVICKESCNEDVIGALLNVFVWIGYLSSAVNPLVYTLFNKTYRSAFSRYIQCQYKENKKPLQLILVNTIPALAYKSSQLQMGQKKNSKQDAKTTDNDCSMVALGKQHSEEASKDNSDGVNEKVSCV

For `CCCCCCCCCCCC(=O)OCC`, the Potency result in [1], in [2], in assay [3], in [4], in assay [5] and in [6] was “inactive” each time. Further, the Potency result in assay [7], in assay [8], in [9], in [10], in [11] and in assay [12] was “inactive” each time. Besides, the Potency entry in assay [13], in assay [14], in [15], in [16], in assay [17] and in [18] was “inactive” in each case. The Potency result in assay [19] and in assay [20] was “inactive” throughout.
On to `CC[N+](C)(CC)CC`, for which the Potency result in [1], in assay [2], in assay [3], in assay [4], in [5] and in assay [8] was “inactive” in each case. The Potency entry in assay [9], in [10], in assay [12], in assay [13], in [14] and in [15] was “inactive” each time. Also, the Potency result in assay [16], in assay [17], in assay [18], in [19] and in assay [20] was “inactive” each time.
On to `O=S(=O)(O)c1cc(I)c(O)c2ncccc12`, for which the Potency result in assay [1], in [2], in assay [3], in [4], in assay [5] and in [7] was “inactive” each time. The Potency entry in assay [8], in assay [10], in assay [11], in assay [12], in assay [13] and in [14] was “inactive” in each case. The Potency result in [15], in assay [16], in assay [17], in assay [18] and in [20] was “inactive” each time.
Turning to `O=C(/C=C/c1ccc(O)c(O)c1)O[C@@H]1C[C@@](OC(=O)/C=C/c2ccc(O)c(O)c2)(C(=O)O)C[C@@H](O)[C@@H]1O`, the Potency entry in [1], in assay [2], in [3], in assay [4], in assay [5] and in [7] was “inactive” in each case. The Potency entry in assay [8], in assay [9], in assay [10], in [11], in assay [12] and in assay [13] was “inactive” in each case. The Potency result in [14], in assay [15], in [16], in assay [17], in [18] and in assay [19] was “inactive” each time. For the same compound, the Potency entry in assay [20] is “inactive”.
In the case of `Nc1c(I)cc(I)c(C(=O)N(CCC(=O)O)c2ccccc2)c1I`, the Potency result in assay [1], in assay [2], in assay [3], in [4], in assay [5] and in assay [6] was “inactive” each time. The Potency entry in assay [7], in assay [8], in [9], in [10], in assay [11] and in assay [12] was “inactive” throughout. In addition, the Potency result in assay [13], in assay [14], in assay [15], in assay [16], in [17] and in assay [18] was “inactive” throughout. In addition, the Potency entry in assay [19] was “inactive”.
As for `CCc1c(C)[nH]c2c1C(=O)C(CN1CCOCC1)CC2` (centres undefined), the Potency result in assay [1], in assay [2], in assay [3], in [4], in assay [5] and in [7] was “inactive” throughout. Further, the Potency entry in assay [8], in assay [9], in assay [10], in [12], in assay [13] and in [14] was “inactive” each time. Further, the Potency entry in assay [15] and in assay [16] was “inactive” each time. Also, the Potency in [20] is 0.75 µM (active).
On to `O=C(Cl)c1cc(Cl)cc(Cl)c1`, for which the Potency entry in [1], in [2], in assay [3], in assay [4], in [5] and in assay [9] was “inactive” throughout. The Potency entry in assay [10], in assay [11], in [12], in assay [13], in assay [14] and in [15] was “inactive” in each case. The Potency result in assay [18], in assay [19] and in assay [20] was “inactive” throughout.
With `CC(C)c1cccc(C(C)C)c1N1C(=O)c2ccc(O)cc2C1=O`, the Potency result in assay [1], in assay [2], in [3], in assay [4], in assay [5] and in assay [11] was “inactive” in each case. Moreover, the Potency entry in assay [17], in [18], in assay [19] and in [20] was “inactive” in each case. Moreover, the Potency was 43.6 µM (active) in assay [12] and 37.5 µM (active) in [13].
